Assay outcomes from PubChem.
Six1-Eya2 blk: qHTS Assay for Inhibitors of the Six1/Eya2 Interaction | AlphaScreen GST-Six1/His-Eya2 binding, biochemical; hits give low values | activity change, % (test concentration not listed) | hit rate 0.56% among 360,000; in the data active = activity change below about -65%; inconclusive = mostly about -30% to -63%; note: % is set by controls: 0 for no effect and ±100 for the full control effect
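Six1/Eya2 binding was read as AlphaScreen signal after compounds were pinned into GST-Six1 plus His-tagged Eya2 (5X stock 250/500 nM) in pH 8.0 Tris/NaCl/TCEP buffer, beads added, then incubated 1 h, 37 C, dark.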
G9a block: qHTS Assay for Inhibitors of Histone Lysine Methyltransferase G9a; G9a H3K9 monomethylation, AlphaScreen, 2 h; AID 504332, 2011; Histone-lysine N-methyltransferase EHMT2 (Homo sapiens), Q96KQ7; hit rate 8.8% among 350,000; Potency, µM (titrated, usually from 102 µM), inactives show top-dose activity, negative = inhibition, actives largely listed as inhibitors; note: potency is the fitted concentration of half-maximal effect; % is set by controls: 0 for no effect and ±100 for the full control effect; nearly all actives have a fitted effect of over 75% in size
Target sequence (Q96KQ7 913-1193 limits assumed): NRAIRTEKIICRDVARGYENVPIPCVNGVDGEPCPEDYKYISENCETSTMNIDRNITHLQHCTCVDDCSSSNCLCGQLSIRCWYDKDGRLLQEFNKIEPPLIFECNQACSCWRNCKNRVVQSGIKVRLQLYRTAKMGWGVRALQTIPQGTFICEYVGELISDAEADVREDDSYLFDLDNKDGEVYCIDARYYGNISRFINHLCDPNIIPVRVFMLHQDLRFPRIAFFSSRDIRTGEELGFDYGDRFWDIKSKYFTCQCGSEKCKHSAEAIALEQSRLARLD
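Compounds were preincubated with 20 nM G9a for 15 min, after which biotinylated H3K9 peptide (500 nM) and SAM (20 uM) started a 2 h room-temperature reaction. Monomethylated product was quantified by antibody-based AlphaScreen chemiluminescence.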
CtBP-E1A blk: qHTS Assay for Inhibitors of the CtBP/E1A Interaction; CtBP / adenovirus E1A interaction (AlphaScreen); AlphaScreen GST-E1A/His-CtBP binding, 1536-well; hits give low values; activity change, % (concentration not given with the values); hit rate 0.49% among 340,000; in the data active = activity change below about -65%; inconclusive = mostly about -30% to -63%; note: % is set by controls: 0 for no effect and ±100 for the full control effect
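In 5 uL wells, 23 nL compound meets equimolar GST-E1A and His-CtBP (5X stock 125 nM each) for 2 h, 37 °C. Beads (5X, 50 ug/mL) then 1 h, 37 °C, dark.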
HP1b chromo inh: HTS for Inhibitors of HP1-beta Chromodomain Interactions with Methylated Histone Tails; Chromobox protein homolog 1 (Homo sapiens), P83916; AlphaScreen HP1-beta / biotin-H3K9me3 peptide binding; Potency, µM (top dose mostly 114 µM), inactives show at the top dose activity change, negative = inhibition, actives largely listed as inhibitors; hit rate 0.56% among 390,000; AID 540317, 2011; note: potency is the fitted concentration of half-maximal effect; nearly all actives have a fitted effect of over 70% in size
Target sequence (P83916 whole entry, looked up): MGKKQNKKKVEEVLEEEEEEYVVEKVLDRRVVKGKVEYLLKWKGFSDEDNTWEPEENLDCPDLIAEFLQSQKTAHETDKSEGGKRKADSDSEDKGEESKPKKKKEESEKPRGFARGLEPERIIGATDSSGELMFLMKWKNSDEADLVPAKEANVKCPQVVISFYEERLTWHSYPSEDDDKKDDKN
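Compound inhibition of the preformed complex between 50 nM HP1-beta and 50 nM biotinylated H3K9me3 peptide was read by AlphaScreen. Buffer was PBS pH 7.4 with 0.01% Tween-20. Incubations ran 30 min at room temperature, with 10 ug/mL donor/acceptor beads.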
JMJD2A Tudor: qHTS Assay for Inhibitors of JMJD2A-Tudor Domain. AlphaScreen JMJD2A-Tudor / H3K4me3 peptide binding. hit rate 4.4% among 390,000. Lysine-specific demethylase 4A (Homo sapiens), O75164. Potency, µM (titrated, usually from 114 µM), for inactives: at the top dose activity change, negative = inhibition, most hits filed as inhibitors. AID 504339, 2011; note: potency is the fitted concentration of half-maximal effect; % is set by controls: 0 for no effect and ±100 for the full control effect; nearly all actives have a fitted effect of over 50% in size
BAZ2B inh: qHTS Assay for Inhibitors of BAZ2B; hit rate 4.4% among 360,000; AlphaScreen BAZ2B-H3K14Ac peptide displacement; AID 504333, 2011; Bromodomain adjacent to zinc finger domain protein 2B (Homo sapiens), Q9UIF8; Potency, µM (highest dose often 114 µM), for the others: at the highest dose activity change, negative = inhibition, hits mostly inhibitors; note: potency is the fitted concentration of half-maximal effect; % is set by controls: 0 for no effect and ±100 for the full control effect; nearly all actives have a fitted effect of over 60% in size
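Inhibition is scored as reduced AlphaScreen emission. The BAZ2B/b-H3(5-23)K14Ac complex (50 nM each) in PBS pH 7.4, 0.01% Tween-20 meets compound (up to 110 uM) for 30 min at RT before bead addition.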
* marks the source's active call; other numbers are inactive results; ! = a repeat was not active; [ ] = dose if it differs, or a comment. Rows were chosen to be rich in hits. Some 10% of all compounds tested hit in one or more screens of this group. Unless noted, calls come from the whole dose curve; as a rule, active = well fitted inhibition curve with a large enough effect; inconclusive = small, poorly fitted or top-dose-only effect; inactive = no such curve, though single readings can be large or run the other way.

Screening Cc1cccc(C)c1-n1cccc1/C=C1\SC(=S)N(c2cccc(C(=O)O)c2)C1=O returned Six1-Eya2 blk -12, G9a block inconclusive, CtBP-E1A blk -8, HP1b chromo inh inconclusive, JMJD2A Tudor inconclusive and BAZ2B inh 50µM*.
O=C(N/N=C/c1cc([N+](=O)[O-])ccc1O)c1cccc(N2CCCC2=O)c1 was read as Six1-Eya2 blk -91*, G9a block 23%, CtBP-E1A blk -93*, HP1b chromo inh 48%, JMJD2A Tudor 32µM* and BAZ2B inh 20µM*.
`COc1cccc(CNC(=O)CNS(=O)(=O)c2ccc3nc(C)sc3c2)c1` gave G9a block -6%[59 µM], HP1b chromo inh 56%, JMJD2A Tudor -11% and BAZ2B inh 8%.
Screening COc1ccc(F)cc1S(=O)(=O)n1nnc2ccccc21 returned Six1-Eya2 blk -68*, G9a block 4%, CtBP-E1A blk inconclusive, HP1b chromo inh 32%, JMJD2A Tudor -6% and BAZ2B inh -2%.
`O=C(O)c1ccc(C[n+]2c(-c3ccccc3)csc2Nc2ccccc2)cc1` gave Six1-Eya2 blk 2, G9a block inconclusive, CtBP-E1A blk -18, HP1b chromo inh inconclusive, JMJD2A Tudor inconclusive and BAZ2B inh 40µM*.
Screening COc1ccc(-c2nc(CSCC(=O)NCc3ccccc3Cl)c(C)o2)cc1OC returned G9a block inconclusive, HP1b chromo inh 5%, JMJD2A Tudor inconclusive and BAZ2B inh -31%.
`O=[N+]([O-])c1ccc(N2CCCCC2)s1` gave Six1-Eya2 blk 0, G9a block 22µM*, CtBP-E1A blk -2, HP1b chromo inh inconclusive, JMJD2A Tudor -25% and BAZ2B inh -31%.
`COCCN(C(=O)CSc1nc(N)cc(=O)[nH]1)c1c(N)n(Cc2ccccc2)c(=O)[nH]c1=O` gave Six1-Eya2 blk 1, G9a block 50µM*, CtBP-E1A blk 6, HP1b chromo inh 14%, JMJD2A Tudor -11% and BAZ2B inh 9%.
C=CCC(C)(NCc1ccccc1)c1ccco1 (centres undefined) was read as Six1-Eya2 blk 0, G9a block 13µM*, CtBP-E1A blk 10, HP1b chromo inh inconclusive, JMJD2A Tudor 2µM* and BAZ2B inh 50µM*.
For N#Cc1nc(Nc2cc(F)cc(F)c2)nc(Nc2cc(F)cc(F)c2)n1 the results were JMJD2A Tudor -18%.
N=C1/C(=C\c2ccc(OC(=O)c3ccc(F)cc3)cc2)C(=O)N=C2SC(N3CCOCC3)=NN12 was read as Six1-Eya2 blk inconclusive, G9a block -9%, HP1b chromo inh 39%, JMJD2A Tudor 2% and BAZ2B inh 45µM*.
`O=S(=O)(c1ccc2c(c1)CCCC2)N1CCN(c2nc(-c3cccs3)nc3ccccc23)CC1` gave HP1b chromo inh 19% and JMJD2A Tudor -13%.
For COc1ccccc1N1CCN(C(=O)c2sc3nc(-c4ccc(F)cc4)cn3c2C)CC1 the results were Six1-Eya2 blk -2, G9a block 28µM*, CtBP-E1A blk -21, HP1b chromo inh 6%, JMJD2A Tudor -32% and BAZ2B inh inconclusive.
`Cc1cccc(Nc2nc(-c3ccc(O)cc3O)cs2)n1` gave Six1-Eya2 blk -9, G9a block 50µM*, CtBP-E1A blk -13, HP1b chromo inh -2%, JMJD2A Tudor inconclusive and BAZ2B inh inconclusive.
COC(=O)C1=CN(Cc2ccc(OC)cc2)C=C(C(=O)OC)C1c1cccs1 was read as Six1-Eya2 blk 28, CtBP-E1A blk 44, HP1b chromo inh 104%, JMJD2A Tudor 72% and BAZ2B inh 56%.
`CCc1nc2nc(C)cc(Nc3ccc(OC)cc3)n2n1` gave G9a block -12%[59 µM], HP1b chromo inh -1%, JMJD2A Tudor -23% and BAZ2B inh -11%.
For COc1cc(/C=N/NC(=O)c2ccc3ccccc3c2)ccc1Oc1ccc([N+](=O)[O-])cn1 the results were Six1-Eya2 blk -28, G9a block 1.8µM*, CtBP-E1A blk -21, HP1b chromo inh 12%, JMJD2A Tudor 25µM* and BAZ2B inh -32%.
`CN(C(=O)Cn1nnc(-c2ccc(S(C)(=O)=O)cc2)n1)c1ccccc1` gave G9a block -21%[59 µM], HP1b chromo inh 22%, JMJD2A Tudor -2% and BAZ2B inh -9%.
`O=C(O)C1Nc2c(O)cccc2C2C=CCC12` (centres undefined) gave Six1-Eya2 blk 0, G9a block 10µM*, CtBP-E1A blk -82*, HP1b chromo inh 28µM*, JMJD2A Tudor 2.5µM* and BAZ2B inh 1.6µM*.
`O=C(O)CCc1ccc(-c2cccs2)n1NC(=O)c1ccc(Cl)cc1` gave Six1-Eya2 blk -8, G9a block -3%[12.7 µM], CtBP-E1A blk 8, HP1b chromo inh 15%, JMJD2A Tudor -29% and BAZ2B inh -38%.
`O=[S+]([O-])(c1ccc2c(c1)OCCO2)N1CCN([S+](=O)([O-])c2ccccc2Br)CC1` gave JMJD2A Tudor -10%.
Screening CN(CC(=O)Nc1ccccc1C(F)(F)F)C(=O)c1cc(-c2cccs2)nn1-c1ccccc1 returned Six1-Eya2 blk -11, G9a block -5%[0.501 µM], CtBP-E1A blk -1, HP1b chromo inh 12%, JMJD2A Tudor -22% and BAZ2B inh 6%.
Screening O=C(CNC(=O)C1CCCCCC1)OC(C(=O)Nc1cc(C(F)(F)F)ccc1Cl)c1ccccc1 (centres undefined) returned JMJD2A Tudor -16%.
Screening O=C(CNC(=O)C1COc2ccccc2O1)N/N=C\c1ccccc1Cl (centres undefined) returned Six1-Eya2 blk 6, G9a block 5%, CtBP-E1A blk 5, HP1b chromo inh 8%[57 µM], JMJD2A Tudor -21% and BAZ2B inh -27%.
